Laboratory results reported in article PMC11006913.

Tests used:
Assay in all cases: PBM; 200 nM protein, PBS
Conditions in all cases: dsDNA, one strand shown
[1] = target: PITX2 (Homo sapiens, UniProt Q99697 72-157)
[2] = target: HOXD13 (Homo sapiens, UniProt P35453 263-343, T313R)
[3] = target: HOXD13 (Homo sapiens, UniProt P35453 263-343)
[4] = target: HOXD13 (Homo sapiens, UniProt P35453 263-343, T313A)
[5] = target: VAX1 (Homo sapiens, UniProt Q5SQQ9 86-172)
[6] = target: VAX1 (Homo sapiens, UniProt Q5SQQ9 86-172, T142I)
[7] = target: VAX1 (Homo sapiens, UniProt Q5SQQ9 86-172, K157R)
VAX1 (Homo sapiens, UniProt Q5SQQ9 86-172, K157R), sequence (Q5SQQ9 86-172 K157R): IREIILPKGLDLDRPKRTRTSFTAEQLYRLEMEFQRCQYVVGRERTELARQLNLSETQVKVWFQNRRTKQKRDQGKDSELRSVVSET

HOXD13 (Homo sapiens, UniProt P35453 263-343, T313A), sequence (P35453 263-343 T313A): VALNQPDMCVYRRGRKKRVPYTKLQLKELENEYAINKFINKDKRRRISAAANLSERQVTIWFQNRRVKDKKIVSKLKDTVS
HOXD13 (Homo sapiens, UniProt P35453 263-343, T313R), sequence (P35453 263-343 T313R): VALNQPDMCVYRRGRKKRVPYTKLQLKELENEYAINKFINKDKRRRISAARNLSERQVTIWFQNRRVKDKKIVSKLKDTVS
VAX1 (Homo sapiens, UniProt Q5SQQ9 86-172), sequence (Q5SQQ9 86-172): as the sequence (Q5SQQ9 86-172 K157R) above, with R72K counted along it
HOXD13 (Homo sapiens, UniProt P35453 263-343), sequence (P35453 263-343): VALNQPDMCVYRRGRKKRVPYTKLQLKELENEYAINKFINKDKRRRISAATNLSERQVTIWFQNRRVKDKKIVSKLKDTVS
VAX1 (Homo sapiens, UniProt Q5SQQ9 86-172, T142I), sequence (Q5SQQ9 86-172 T142I): as the sequence (Q5SQQ9 86-172 K157R) above, with T57I, R72K counted along it

Q: With GCGCTGCC as the sequence, how does the binding signal [1] read?
A: 8 upbm affinity estimate (log intensity, higher = more binding, comparable within an allelic series)

Q: Which binding signal [2] does the source give for AGCGGCGC here?
A: 9.52 upbm affinity estimate (log intensity, higher = more binding, comparable within an allelic series)

Q: What about the binding signal [3] of the same sequence?
A: 9.67 upbm affinity estimate (log intensity, higher = more binding, comparable within an allelic series)

Q: What about the binding signal [4] of the same sequence?
A: 9.61 upbm affinity estimate (log intensity, higher = more binding, comparable within an allelic series)

Q: GCAGTGGC was tested. Which binding signal [5] did it give?
A: 7.24 upbm affinity estimate (log intensity, higher = more binding, comparable within an allelic series)

Q: And the binding signal [6]?
A: 7.19 upbm affinity estimate (log intensity, higher = more binding, comparable within an allelic series)

Q: What about the binding signal [7] of the same sequence?
A: 7.24 upbm affinity estimate (log intensity, higher = more binding, comparable within an allelic series)
